About 83,000 compounds went through this panel and 20% of them were active in at least one assay; those are over-represented in the sample as a whole.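 Note: values are percent growth. 100 is the growth of untreated cells, values between 100 and 0 indicate rising inhibition; between -100 and 0 indicates cell death.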 A number with no mark means an inactive call. Activity calls are given as the source filed them. The calls were made as follows: active = growth percent below 10; inactive = the rest.
What was measured:
Experiment in all cases: NCI-60 one-dose screen, 48 h (100 = growth as untreated, 0 = no growth, -100 = all killed)
Details in all cases: 10 µM unless noted
[1] = test system: NCI-H23 lung
[2] = test system: NCI-H226 lung
[3] = test system: NCI-H322M lung
[4] = test system: HOP-62 NSCLC
[5] = test system: NCI-H460 lung
[6] = test system: HOP-92 NSCLC
[7] = test system: NCI-H522 lung
[8] = test system: A549/ATCC NSCLC
[9] = test system: 786-0 renal
[10] = test system: DU-145 prostate
[11] = test system: K-562 leukemia
[12] = test system: MALME-3M melanoma
[13] = test system: MDA-MB-231 breast
[14] = test system: RXF 393 renal
[15] = test system: SF-268 CNS
[16] = test system: SF-295 CNS
[17] = test system: SF-539 CNS
[18] = test system: UACC-257 melanoma
[19] = test system: M14 melanoma

SMILES: CCCCNC(=O)Oc1ccc(/C(=C(/C)Cc2ccc(OC)cc2)c2ccc(OCCN3CCCCC3)cc2)cc1
- growth [1]: 81.6%
- growth [2]: 90.5%
- growth [3]: 92%
- growth [4]: 84.1%
- growth [5]: 33.6%
- growth [6]: 63.4%
- growth [7]: 81.2%
- growth [8]: 61%
- growth [9]: 66.7%
- growth [10]: 92.1%
- growth [11]: -14.1% (active)
- growth [12]: 79.1%
- growth [13]: 87.6%
- growth [14]: 71.5%
- growth [15]: 81.2%
- growth [16]: 86.8%
- growth [17]: 80.4%
- growth [18]: 99.2%
- growth [19]: 31%

SMILES: C/C(=N\O)c1ccc(NC(=O)CSc2nnc(-c3cc(-c4ccc(S(N)(=O)=O)cc4)nc4ccccc34)n2-c2ccccc2)cc1
- growth [1]: 89.6%
- growth [2]: 80.4%
- growth [3]: 86.5%
- growth [4]: 95.5%
- growth [5]: 67.2%
- growth [6]: 66%
- growth [7]: 67.4%
- growth [8]: 79.5%
- growth [9]: 72.6%
- growth [10]: 80.3%
- growth [11]: 43%
- growth [12]: 80%
- growth [13]: 74.3%
- growth [14]: 83.9%
- growth [15]: 60.3%
- growth [16]: 92.2%
- growth [17]: 76.4%
- growth [18]: 87.3%
- growth [19]: 74.4%

SMILES: NS(=O)(=O)c1ccc(NC(=O)/C(=C\c2ccc(Cl)cc2Cl)NC(=O)c2ccccc2)cc1
- growth [1]: 107%
- growth [2]: 103%
- growth [3]: 102%
- growth [4]: 95.7%
- growth [5]: 105%
- growth [6]: 87%
- growth [7]: 80.3%
- growth [8]: 105%
- growth [9]: 104%
- growth [10]: 109%
- growth [11]: 88.2%
- growth [12]: 93.2%
- growth [13]: 105%
- growth [14]: 96%
- growth [15]: 94.5%
- growth [16]: 104%
- growth [17]: 95.7%
- growth [18]: 102%
- growth [19]: 102%

SMILES: O=C(Cc1cccc(OC(F)(F)F)c1)Nc1ccc(CCCCc2nnc(NC(=O)Cc3ccccn3)s2)nn1
- growth [1]: 80.3%
- growth [2]: 60.6%
- growth [3]: 39.8%
- growth [4]: 74.5%
- growth [5]: 74.2%
- growth [6]: -4.64% (active)
- growth [7]: 44.3%
- growth [8]: 43.2%
- growth [9]: 46.3%
- growth [10]: 86.9%
- growth [11]: 45.7%
- growth [12]: 82.8%
- growth [13]: 84.6%
- growth [14]: 52.1%
- growth [15]: 78.7%
- growth [16]: 60.6%
- growth [17]: 81.9%
- growth [18]: 92.9%
- growth [19]: 50.8%

SMILES: CC1(C)NCCC[C@]2(C)[C@H]3CC[C@H]4[C@H]5[C@H](C(=O)/C=C/c6cccnc6)CCC[C@]5(CO)CC[C@@]4(C)[C@]3(C)CC[C@@H]12
- growth [1]: 77.6%
- growth [2]: 96.2%
- growth [3]: 85.5%
- growth [4]: 97.3%
- growth [5]: 10.9%
- growth [6]: 48.1%
- growth [7]: 88%
- growth [8]: 67%
- growth [9]: 83.8%
- growth [10]: 66.6%
- growth [11]: -3.12% (active)
- growth [12]: 85.7%
- growth [13]: 67.4%
- growth [14]: 66.2%
- growth [15]: 72.9%
- growth [16]: 84.3%
- growth [17]: 81.4%
- growth [18]: 86.5%
- growth [19]: 85.8%
